Rows were chosen to be rich in hits. Some 12% of all compounds tested hit in one or more screens of this group.
Pf growth 48h = Primary qHTS for delayed death inhibitors of the malarial parasite plastid, 48 hour incubation | P. falciparum luciferase growth in erythrocytes, 48 h | Potency, µM (top dose mostly 28.7 µM), for inactives: at the highest dose activity change, negative = inhibition, hits mostly inhibitors | hit rate 5.9% among 310,000; note: % is set by controls: 0 for no effect and ±100 for the full control effect
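Luciferase-expressing parasites in RBCs, 2% Hct / 0.1% parasitemia final; RPMI 1640 + 0.5% Albumax; 37 C, 5% CO2, one generation; luminescence read-out, lower signal = inhibition.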
Sm TGR block = qHTS Assay for the Inhibitors of Schistosoma Mansoni Peroxiredoxins. AID 485364, 2010. Schistosoma mansoni thioredoxin glutathione reductase (TGR), Q962Y6. hit rate 3% among 360,000. purified TGR, DTNB reduction, TNB absorbance 405 nm. Potency, µM (series often up to 114 µM), for the others: at the highest dose activity change, negative = inhibition, most hits filed as inhibitors; note: % is set by controls: 0 for no effect and ±100 for the full control effect; nearly all actives have a fitted effect of over 60% in size
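Kinetic colorimetric format: TGR-catalysed, NADPH-driven DTNB reduction monitored via TNB absorbance. Enzyme dispensed at 20 nM; compound exposure 15 min at room temperature before reaction start.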
Pf growth 96h = Primary qHTS for delayed death inhibitors of the malarial parasite plastid, 96 hour incubation. P. falciparum luciferase reporter growth, 96 h. Potency, µM (titrated, usually from 28.7 µM), inactives show at the highest dose activity change, negative = inhibition, hits mostly inhibitors. hit rate 6.9% among 320,000; note: % is set by controls: 0 for no effect and ±100 for the full control effect
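Readout is luminescence from an integrated firefly luciferase in P. falciparum. Red cells, 2% hematocrit and 0.05% parasitemia final, were cultured with compound through two parasite generations (96 hours) at 37 C, 5% CO2.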
AmpC inh no detg = qHTS Inhibitors of AmpC Beta-Lactamase (assay without detergent); Potency, µM (top dose mostly 57.1 µM), for the others: at the highest dose activity change, negative = inhibition, most hits filed as inhibitors; hit rate 0.52% among 330,000; P00811; AID 485341, 2010; AmpC nitrocefin hydrolysis, absorbance 480 nm, 0.0001% Triton;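 note: plate controls were no compound for no effect and no enzyme for full effect; nearly all actives have a fitted effect of over 20% in size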
Target sequence (P00811 whole entry, looked up): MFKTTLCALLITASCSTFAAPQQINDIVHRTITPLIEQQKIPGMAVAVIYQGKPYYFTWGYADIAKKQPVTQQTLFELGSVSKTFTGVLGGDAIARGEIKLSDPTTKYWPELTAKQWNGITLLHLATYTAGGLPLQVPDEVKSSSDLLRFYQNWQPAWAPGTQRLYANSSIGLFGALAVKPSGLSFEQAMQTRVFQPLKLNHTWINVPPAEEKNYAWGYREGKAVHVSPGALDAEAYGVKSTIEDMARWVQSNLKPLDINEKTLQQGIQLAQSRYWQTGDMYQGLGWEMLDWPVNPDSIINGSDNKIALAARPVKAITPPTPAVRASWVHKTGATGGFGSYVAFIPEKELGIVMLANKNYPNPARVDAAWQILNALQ
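AmpC (5.3 nM in the dispensed reagent) in 20 mM phosphate pH 7.0 with 0.01% (detergent screen) or 0.0001% Triton X-100 was preincubated with compounds for 15 min at room temperature. Nitrocefin was then added from an 800 uM solution, and hydrolysis was followed at 480 nm.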
AmpC inh detg = qHTS Inhibitors of AmpC Beta-Lactamase (assay with detergent); Potency, µM (highest dose often 114 µM), for inactives: at the highest dose activity change, negative = inhibition, usual class: inhibitors; AmpC hydrolysis of nitrocefin, absorbance 480 nm, 0.01% Triton; hit rate 0.041% among 370,000; P00811;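 note: 0% = no-compound wells and -100% = no-enzyme wells; nearly all actives have a fitted effect of over 25% in size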
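20 mM phosphate pH 7.0 + 0.01% (detergent screen) or 0.0001% Triton X-100; 5.3 nM AmpC reagent; cpd preinc 15 min RT; nitrocefin (800 uM stock) to start; A480 q20 s × 4 min; Activity was normalised to no-enzyme and no-compound control wells.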
SARS PLP yeast = qHTS of Yeast-based Assay for SARS-CoV PLP. S. cerevisiae expressing SARS-CoV PLpro, growth rescue. Potency, µM (titrated, usually from 32.9 µM), without a hit: top-dose activity, positive = growth rescue, usual class: activators. hit rate 0.19% among 330,000. AID 485353, 2010; calls by dose curve; note: 0% is about no effect; nearly all actives have a fitted effect of over 55% in size
* = called active by the depositor; ? = inconclusive; . = not tested or not shown. Unless noted, calls come from the whole dose curve; as a rule, active = well fitted curve in the direction sought with a large enough effect; inconclusive = small, poorly fitted or top-dose-only effect, or another doubt; inactive = no such curve, though single readings can be large; an effect the other way counts as inactive or inconclusive. Potency is the fitted concentration of half-maximal effect.

SMILES	Pf growth 48h	Sm TGR block	Pf growth 96h	AmpC inh no detg	AmpC inh detg	SARS PLP yeast
Cc1ccc(C(=O)CCS(=O)(=O)c2ccc(Cl)cc2)cc1	4.5%	0.355µM*	-1.8%	-5.3%	2.9%	-0.4%
Cc1cc(C)n(CC(=O)n2nc(C)cc2C)n1	7.7%	-16.1%	10.4µM*	-8.9%	?	4.7%
CCOc1ccccc1NC(=O)Nc1nnc(N2CCCCCC2)s1	.	-5.1%	.	.	19.5%	.
O=C(Nc1nnc(-c2ccco2)o1)c1ccc([N+](=O)[O-])s1	-23.2%	28.2µM*	11.7µM*	-13.3%	-4.8%	-0.9%
O=C(CSc1nnc(Nc2ccccc2F)s1)NC1CC1	73.7%	-6.5%	-37.7%	-15.5%	-3.0%	-0.8%
COc1ccc2[nH]c(=O)c(CN(Cc3cccnc3)Cc3nnnn3CC3CCCO3)cc2c1 (stereo not given)	?	-12.1%	?	4.8%	2.2%	-3.5%
CCC1Oc2ccc(C)cc2N(CC(=O)NCCc2ccccc2)C1=O (stereo not given)	.	5.2%	.	.	-1.2%	.
CCC(CC)C1C(C#N)=C(N)Oc2cc(C)oc(=O)c21 (stereo not given)	.	0.0%	-12.9%	-20.8%	-5.9%	5.7%
COc1ccc(-c2nnc(NC(=O)c3ccc(F)cc3)o2)cc1	?	-5.0%	?	22.4µM*	?	-16.4%
C=Cn1ccnc1P(=S)(c1ccc2c(c1)c1ccccc1n2CC)c1nccn1C=C	2.94µM*	4.4%	1.4%	85.6%	0.3%	11.2%
COc1cc(NC(=O)CCc2nnc3ccc(N4CCN(c5cccc(OC)c5)CC4)nn23)cc(OC)c1	2.4%	0.8%	3.29µM*	-0.4%	-6.5%	-4.8%
Cn1nnc2c(NCc3ccc(Cl)cc3)ncnc21	.	-0.6%	.	.	-0.2%	.
COc1ccc(Nc2cc(C(=O)NCc3ccccc3OC)c3ccccc3n2)cc1	.	4.9%	.	.	5.7%	.
CC1CC(C)CN(S(=O)(=O)c2cccc3cccnc23)C1 (stereo not given)	.	8.7%	?	-3.4%	-6.1%	-3.6%
C#CCOCCOCCOCCNc1nc(N2CCN(C(=O)[C@H](Cc3ccc(O)cc3)n3cc([C@@H](N)CC(C)C)nn3)CC2)nc(N2CCN(C(=O)[C@H](Cc3ccc(O)cc3)n3cc([C@@H](N)CC(C)C)nn3)CC2)n1	9.28µM*	17.8µM*	?	171.9%	-7.8%	-1.4%
CCOC(=O)N1CCC(N2Cc3cccc(C(=O)NCc4ccccn4)c3C2=O)CC1	.	5.3%	15.0%	29.5%	-5.4%	2.0%
CC1CCN(c2nn3c(=O)c(C(=O)NCCc4ccccc4)cnc3s2)CC1	.	5.8%	.	.	6.2%	.
Cc1cccc(C(CC(=O)N2CCCCC2)c2ccccc2)c1O (stereo not given)	4.5%	28.2µM*	-1.6%	-11.9%	-9.7%	1.5%
COc1cc(Cl)cc(C2NC(=O)NC(C)=C2C(C)=O)c1OCC(=O)O (stereo not given)	.	-7.0%	13.0%	-11.7%	5.2%	6.1%
O=c1[nH]c(/C(Cl)=C/c2cc(Cl)ccc2O)nc2cc(Cl)ccc12	-23.0%	0.3%	9.28µM*	-46.0%	-9.0%	-17.6%
O=c1[nH]c2ccc(N/C(=N/S(=O)(=O)c3ccccc3)c3ccccc3)cc2[nH]1	-8.0%	1.1%	4.15µM*	-26.5%	?	13.8%
CCN(CC)c1ccc(/C=N/NC(=O)C(O)(c2ccccc2)c2ccccc2)o1	?	14.1µM*	?	-23.0%	-1.5%	-1.3%
CC(C)Oc1ccc(C(=O)N2CCN(C(=O)c3ccco3)CC2)cc1	-5.1%	0.1%	10.4µM*	17.1%	-1.0%	0.8%
Cc1sc2nc(CN3CCN(c4ccc(O)cc4)CC3)[nH]c(=O)c2c1C	?	?	11.7µM*	-15.4%	4.6%	-0.7%
O=C(c1ccccc1OC(F)F)N1CCN(S(=O)(=O)c2ccc3c(c2)OCCCO3)CC1	14.7µM*	-2.0%	-25.2%	61.5%	-4.8%	1.1%
SMILES	Pf growth 48h	Sm TGR block	Pf growth 96h	AmpC inh no detg	AmpC inh detg	SARS PLP yeast
CN(C)C(=O)N1CCN(C(=O)c2ccco2)CC1	21.8%	-4.8%	7.0%	28.2µM*	-13.0%	-1.8%
O=C(c1ccccc1Cc1ccccc1)N1CCN(S(=O)(=O)c2ccccc2F)CC1	11.7µM*	2.7%	13.1µM*	24.6%	-7.8%	0.4%
C[C@@]12C(=O)N(Cc3ccc(F)cc3)CC(=O)N1[C@H]1c3cc(Cl)ccc3OC[C@@H]1[C@@H]2c1ccccc1	.	.	.	-5.8%	.	-1.6%
Cc1cc(C)nc(N2CCC(C(=O)Nc3ccc4c(c3)CCC4)CC2)n1	15.9%	3.3%	11.7µM*	-14.4%	?	2.9%
CCOc1ccccc1NC(=O)CSc1ccc(-c2ccco2)nn1	-14.2%	17.8µM*	?	31.6µM*	0.4%	-2.5%
Cc1cc(=O)n2nc(N(C)CC(=O)NCc3ccccc3C)sc2n1	.	-1.0%	.	.	21.5%	.
CN(C)N1C(N)=C(C#N)C(c2cccc([N+](=O)[O-])c2)C2=C1CC(C)(C)CC2=O (stereo not given)	?	-10.4%	15.5%	-3.0%	3.7%	-0.6%
Cc1ccc(Cl)cc1NC(=O)C1CCN(S(=O)(=O)c2cccc3nonc23)CC1	.	3.5%	.	.	17.0%	.
COc1ccc(/C=C2\Sc3ccc(C(=O)NCCCN4CCCC4)cc3N(C)C2=O)cc1OC	?	-29.0%	?	146.4%	-13.3%	-4.0%
CC(C)n1cc(/C=C/c2cc[n+](C)cc2)c2ccccc21	0.522µM*	-20.7%	?	15.3%	-7.6%	0.9%
Cc1ccc(N2CCN(C(=O)Cn3ncc4c([nH]c5ccc(C)cc54)c3=O)CC2)c(C)c1	.	7.0%	.	.	21.1%	.
CC(C)(O)[C@@H]1CC(=O)[C@]2(C)[C@H](CC[C@@]3(C)[C@H](c4ccoc4)OC(=O)[C@H]4O[C@]432)[C@@]1(C)/C=C\C(=O)O	45.7%	-15.0%	39.9%	-11.3%	1.2%	18.3%
COc1ccccc1CN(CC(=O)NCc1ccco1)C(=O)CNS(=O)(=O)c1ccc(C)cc1	?	28.2µM*	-21.4%	-17.0%	-0.7%	4.9%
CCn1c(C)csc1=NC(=O)c1ccccc1O	110.5%	-2.3%	1.65µM*	27.8%	6.3%	-13.4%
Cc1cc(C)c(C#N)c(N2CCN(C(=O)C3COc4ccccc4O3)CC2)n1 (stereo not given)	?	3.9%	-13.7%	15.4%	-0.8%	3.6%
CC(=O)N1CCc2c(sc3c2c(=O)n(-c2ccccc2)c(=O)n3CC(=O)NCC2CCCO2)C1 (stereo not given)	3.5%	-4.7%	?	-6.8%	-7.2%	-4.2%
COc1ccc(-c2cnnn2-c2ccc(NC(=O)c3ccc(S(=O)(=O)N4CCCCC4)cc3)cc2)cc1OC	4.15µM*	5.1%	1.47µM*	20.9%	4.8%	10.2%
